# In the supplement of paper PMC8728848:
# Many of the other results were omitted from the sample, so the strongest signals are more common in it than they were.
# B1: PX9961V-pdi-562-26-562 (Parabacteroides distasonis) (protein)
# chain: EIFSEITTDNYYQNSNNIYAALVNNYAKAFSTGWSDARYFLQEVTADQLMIPTRGKHGYNGGEYVRLHEHKWTVEENFVYNGWAAPFQGIALCNNTLSDFENLDFSTFKLTEETKNEYIAELRALRVWNYMFLIDFFRHVPIVTDIEEVKAQSTPLEVFNFMESELLAILPDLPKNRGVSRFDQAGVASILVRLYLNAEKWIGISKYDECEQMAQAILDGKYGEYSIDPDYRGPFRSGINGYRSKENIMEFAIKKNYFEASWLYNMWMHYQDRYSLDNDWQGWNGGNLAPSRDLYGNLYQDKLGMPFEKFPDGDIRKKAFRVISNDGDYEGFFLMGTQYKFDYEKGYGFTDEVITGTEEYNGKPLVYVDQVGRFSEGETGLAKGSHVIYGEENTGYRLIKFPWLPQSKDLFQMNSIPEIRLAEIYYSLAECKYRSGDKIGAARLLDVVRKRYYKAEDWSKFSYESNISKLTDDEFVDELGREFIGERHRRIDLIRWNRFSEGAWWDKTPDATNQDVFPIPYRALNANPLLKQTTAGF
# What was measured:
# Assay in all cases: glycan array binding signal (z-score within array); higher = stronger binding
# Conditions in all cases: glycan notation: IUPAC condensed, linker removed
# Gal3S(b1-4)GlcNAc = molecular target: Gal3S(b1-4)GlcNAc
# Summary of the method: (§1)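 Glycan array data were curated from 3228 arrays in the Consortium for Functional Glycomics database and kept only where the protein sequence was available. Glycan names were converted to IUPAC-condensed notation, and columns mapping to the same glycan were averaged. The binding signal is a within-array Z-score, averaged across arrays of the same protein sequence at different concentrations or buffers and across linkers. Negative Z-scores can be read as non-binding.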
# [1] = molecular target: GalNAc(a1-3)GalNAc(b1-3)Gal(a1-4)Gal(b1-4)Glc
# Summary of the method: as §1
# [2] = molecular target: GalNAc(b1-3)Gal(a1-4)Gal(b1-4)GlcNAc
# Summary of the method: as §1
# [3] = molecular target: GlcNAc(b1-2)Man(a1-3)[GlcNAc(b1-4)][GlcNAc(b1-2)Man(a1-6)]Man(b1-4)GlcNAc(b1-4)[Fuc(a1-6)]GlcNAc
# Summary of the method: as §1
# [4] = molecular target: GlcNAc(b1-2)[GlcNAc(b1-4)]Man(a1-3)[GlcNAc(b1-4)][GlcNAc(b1-2)Man(a1-6)]Man(b1-4)GlcNAc(b1-4)GlcNAc
# Summary of the method: as §1
# [5] = molecular target: GlcNAc(b1-3)Gal(b1-4)GlcNAc(b1-3)[GlcNAc(b1-3)Gal(b1-4)GlcNAc(b1-3)]GalNAc
# Summary of the method: as §1
# GlcNAc(b1-3)GalNAc = molecular target: GlcNAc(b1-3)GalNAc
# Summary of the method: as §1
# [6] = molecular target: GlcNAc(b1-4)GlcNAc(b1-4)GlcNAc(b1-4)GlcNAc(b1-4)GlcNAc
# Summary of the method: as §1
# Man(a1-3)[Man(a1-6)]Man = molecular target: Man(a1-3)[Man(a1-6)]Man
# Summary of the method: as §1
# Neu5Ac(a2-3)Gal = molecular target: Neu5Ac(a2-3)Gal
# Summary of the method: as §1
# [7] = molecular target: Neu5Ac(a2-3)Gal(b1-3)GalNAc(b1-3)Gal(a1-4)Gal(b1-4)Glc
# Summary of the method: as §1
# [8] = molecular target: Neu5Ac(a2-3)Gal(b1-3)GlcNAc(b1-2)Man(a1-3)[GlcNAc(b1-4)][Neu5Ac(a2-3)Gal(b1-3)GlcNAc(b1-2)Man(a1-6)]Man(b1-4)GlcNAc(b1-4)GlcNAc
# Summary of the method: as §1
# [9] = molecular target: Neu5Ac(a2-3)Gal(b1-3)[Fuc(a1-4)]GlcNAc
# Summary of the method: as §1
# [10] = molecular target: Neu5Ac(a2-3)Gal(b1-4)GlcNAc(b1-3)Gal(b1-4)GlcNAc
# Summary of the method: as §1
# [11] = molecular target: Neu5Ac(a2-3)Gal(b1-4)GlcNAc(b1-3)Gal(b1-4)GlcNAc(b1-3)Gal(b1-4)GlcNAc
# Summary of the method: as §1
# [12] = molecular target: Neu5Ac(a2-3)Gal(b1-4)GlcNAc(b1-3)Gal(b1-4)GlcNAc(b1-3)GalNAc
# Summary of the method: as §1
# [13] = molecular target: Neu5Ac(a2-3)Gal(b1-4)[Fuc(a1-3)]GlcNAc(b1-6)[Neu5Ac(a2-3)Gal(b1-3)]GalNAc
# Summary of the method: as §1
# Neu5Ac(a2-6)Gal(b1-4)Glc = molecular target: Neu5Ac(a2-6)Gal(b1-4)Glc
# Summary of the method: as §1
# [14] = molecular target: Neu5Ac(a2-6)Gal(b1-4)GlcNAc(b1-2)Man(a1-3)[GlcNAc(b1-4)][Neu5Ac(a2-6)Gal(b1-4)GlcNAc(b1-2)Man(a1-6)]Man(b1-4)GlcNAc(b1-4)GlcNAc
# Summary of the method: as §1
# [15] = molecular target: Neu5Ac(a2-6)Gal(b1-4)GlcNAc(b1-2)Man(a1-3)[Man(a1-6)]Man(b1-4)GlcNAc(b1-4)GlcNAc
# Summary of the method: as §1
# [16] = molecular target: Neu5Ac(a2-6)Gal(b1-4)GlcNAc(b1-6)[Gal(b1-3)]GalNAc
# Summary of the method: as §1
# [17] = molecular target: Neu5Ac(a2-8)Neu5Ac(a2-3)Gal(b1-3)GalNAc(b1-4)[Neu5Ac(a2-3)]Gal(b1-4)Glc
# Summary of the method: as §1
# [18] = molecular target: Neu5Ac(a2-8)Neu5Ac(a2-3)Gal(b1-4)GlcNAc
# Summary of the method: as §1
# [19] = molecular target: Neu5Gc(a2-3)Gal(b1-4)GlcNAc
# Summary of the method: as §1
# [20] = molecular target: Neu5Gc(a2-3)Gal(b1-4)GlcNAc(b1-3)Gal(b1-4)GlcNAc(b1-2)Man(a1-3)[Neu5Gc(a2-3)Gal(b1-4)GlcNAc(b1-3)Gal(b1-4)GlcNAc(b1-2)Man(a1-6)]Man(b1-4)GlcNAc(b1-4)GlcNAc
# Summary of the method: as §1
# [21] = molecular target: Neu5Gc(b2-6)Gal(b1-4)GlcNAc
# Summary of the method: as §1
binder,measurement,setting,value
B1,glycan array binding signal (z-score),Gal3S(b1-4)GlcNAc,-0.447
same,glycan array binding signal (z-score),[1],-0.432
same,glycan array binding signal (z-score),[2],-0.339
same,glycan array binding signal (z-score),[3],-0.145
same,glycan array binding signal (z-score),[4],-0.324
same,glycan array binding signal (z-score),[5],-0.471
same,glycan array binding signal (z-score),GlcNAc(b1-3)GalNAc,-0.21
same,glycan array binding signal (z-score),[6],0.049
same,glycan array binding signal (z-score),Man(a1-3)[Man(a1-6)]Man,-0.443
same,glycan array binding signal (z-score),Neu5Ac(a2-3)Gal,-0.711
same,glycan array binding signal (z-score),[7],-0.516
same,glycan array binding signal (z-score),[8],0.213
same,glycan array binding signal (z-score),[9],-0.598
same,glycan array binding signal (z-score),[10],-0.53
same,glycan array binding signal (z-score),[11],-0.516
same,glycan array binding signal (z-score),[12],-0.319
same,glycan array binding signal (z-score),[13],2.66
same,glycan array binding signal (z-score),Neu5Ac(a2-6)Gal(b1-4)Glc,-0.644
same,glycan array binding signal (z-score),[14],-0.373
same,glycan array binding signal (z-score),[15],-0.231
same,glycan array binding signal (z-score),[16],-0.27
same,glycan array binding signal (z-score),[17],-0.606
same,glycan array binding signal (z-score),[18],-0.574
same,glycan array binding signal (z-score),[19],0.017
same,glycan array binding signal (z-score),[20],-0.054
same,glycan array binding signal (z-score),[21],-0.322
